These results are taken from PubChem BioAssay (EPA / NIEHS).

Molecules are shown by their SMILES. Some structures have more than one record in an assay (separate samples or runs), and their calls can disagree. The source made the active and inactive calls. How the source made its calls: active means hit-call score of the fitted dose curve at least 0.9, where 1 is the maximum; inactive means score below 0.9.

Experiment [1] is described as follows: ATG_GLI_CIS: Attagene CIS-FACTORIAL HepG2 Assay for human Zinc Finger Protein GLI1 (AID 2282945). The note with it: HepG2, Attagene cis-factorial reporter mRNA, GLI element; actives raise or lower the signal. The procedure, abridged:
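Bidirectional curve fits relative to DMSO, using reporter mRNA levels from RT-PCR plus capillary electrophoresis. Cells were HepG2 transiently carrying cis-regulated reporter constructs, harvested 24 h after dosing.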

Experiment [2] concerns the target Bile acid receptor (Homo sapiens) (UniProt Q96RI1). As to the kind of experiment: ATG_IR1_CIS: Attagene CIS-FACTORIAL HepG2 Assay for human Nuclear Receptor Subfamily 1 Group H Member 4 (NR1H4), IR1 submotif (AID 2282946). As to conditions: IR1 reporter transcription, actives raise or lower the signal. The procedure, abridged: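 Cells (human HepG2) carry transiently transfected cis-promoter reporter transcription units. Compounds are incubated 24 h, total RNA is reverse-transcribed and amplified, and labelled fragments are resolved by capillary electrophoresis. Curves use DMSO as baseline.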

A short description of experiment [3]: ATG_GRE_CIS: Attagene CIS-FACTORIAL HepG2 Assay for human Glucocorticoid Response Elements (GRE) (AID 2282947). The note with it: HepG2 GRE cis-reporter, Attagene multiplex mRNA; actives raise or lower the signal. The method in brief:
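Assay uses human hepatoma HepG2 cells transfected with cis-promoter reporter units, exposed 24 h. mRNA from reporters detected by RT-PCR plus capillary electrophoresis; DMSO serves as negative control and baseline.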

Experiment [4] is described as follows: ATG_ISRE_CIS: Attagene CIS-FACTORIAL HepG2 Assay for human Interferon Regulatory Factor 1 (IRF1) binding to an Interferon-Stimulated Response Element (ISRE) (AID 2282948). As to conditions: HepG2 ISRE cis-reporter (Attagene), mRNA transcription readout; actives raise or lower the signal. The procedure, abridged: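 Transiently transfected HepG2 cells carrying cis-element reporter units, dosed 24 hours. Reporter mRNA quantified by RT-PCR, fluorescent primer extension, HpaI digestion and capillary electrophoresis. Bidirectional fitting relative to DMSO.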

A short description of experiment [5]: ATG_M_32_CIS: Attagene CIS-FACTORIAL HepG2 Assay for M32 Transcription Factor (Internal Marker) (AID 2282949).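 Further: background control marker of the multiplexed CIS panel rather than a real target.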 As to conditions: HepG2 Attagene cis-factorial M32 reporter, mRNA; actives raise or lower the signal. The procedure, abridged: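 Following 24 h chemical exposure of HepG2 cells transiently expressing cis-promoter reporter constructs, reporter transcript levels were determined by RT-PCR with fluorescent labelling and capillary electrophoresis, then fitted bidirectionally against DMSO.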

For experiment [6], the target named is Hypoxia-inducible factor 1-alpha (Homo sapiens) (UniProt Q16665). As to the kind of experiment: ATG_HIF1a_CIS: Attagene CIS-FACTORIAL HepG2 Assay for human Hypoxia Inducible Factor 1 (HIF1A) (AID 2282951). The note with it: HepG2 Attagene cis-factorial HIF1a reporter transcription; actives raise or lower the signal. The procedure, abridged: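 Dosed 24 h, transfected HepG2 cells yielded total RNA whose reporter transcripts were RT-PCR-amplified and sized by capillary electrophoresis using fluorescent labelling; DMSO defined baseline, with gain and loss of signal both fitted.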
Chain of Hypoxia-inducible factor 1-alpha (Homo sapiens) (Q16665 whole entry, looked up): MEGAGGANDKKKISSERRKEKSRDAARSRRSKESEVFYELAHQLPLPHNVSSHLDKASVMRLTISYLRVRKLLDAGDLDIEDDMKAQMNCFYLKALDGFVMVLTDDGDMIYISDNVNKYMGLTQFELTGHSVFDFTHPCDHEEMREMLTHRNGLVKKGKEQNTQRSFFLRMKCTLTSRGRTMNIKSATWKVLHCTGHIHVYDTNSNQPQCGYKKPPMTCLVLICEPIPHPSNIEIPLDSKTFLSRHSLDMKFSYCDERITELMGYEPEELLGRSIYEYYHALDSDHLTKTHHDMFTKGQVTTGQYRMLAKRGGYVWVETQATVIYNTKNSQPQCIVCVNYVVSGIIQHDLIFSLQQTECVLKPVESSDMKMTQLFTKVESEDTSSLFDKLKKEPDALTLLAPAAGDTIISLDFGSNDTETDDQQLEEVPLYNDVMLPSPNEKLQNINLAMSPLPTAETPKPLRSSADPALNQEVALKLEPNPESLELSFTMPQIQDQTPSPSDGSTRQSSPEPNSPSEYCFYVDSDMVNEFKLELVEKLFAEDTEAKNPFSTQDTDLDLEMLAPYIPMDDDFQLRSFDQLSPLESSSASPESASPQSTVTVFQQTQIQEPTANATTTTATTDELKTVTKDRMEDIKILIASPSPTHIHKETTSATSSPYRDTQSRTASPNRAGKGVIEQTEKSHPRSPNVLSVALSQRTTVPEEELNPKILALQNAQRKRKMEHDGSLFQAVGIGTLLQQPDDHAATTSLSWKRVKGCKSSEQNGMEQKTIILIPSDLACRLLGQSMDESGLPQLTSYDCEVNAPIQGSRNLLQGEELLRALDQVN

For experiment [7], the target named is Hepatocyte nuclear factor 6 (Homo sapiens) (UniProt Q9UBC0). As to the kind of experiment: ATG_HNF6_CIS: Attagene CIS-FACTORIAL HepG2 Assay for human Hepatocyte Nuclear Factor 6 (HNF6) (AID 2282952). As to conditions: HepG2 Attagene cis-factorial HNF6 reporter transcription; actives raise or lower the signal. The method in brief: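 Reporter mRNA induction or loss in HepG2 after 24 h exposure; transient cis-MRTU transfection; fragments quantified by capillary electrophoresis; bidirectional analysis, DMSO as negative control.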
Chain of Hepatocyte nuclear factor 6 (Homo sapiens) (Q9UBC0 whole entry, looked up, the tested form may be a part): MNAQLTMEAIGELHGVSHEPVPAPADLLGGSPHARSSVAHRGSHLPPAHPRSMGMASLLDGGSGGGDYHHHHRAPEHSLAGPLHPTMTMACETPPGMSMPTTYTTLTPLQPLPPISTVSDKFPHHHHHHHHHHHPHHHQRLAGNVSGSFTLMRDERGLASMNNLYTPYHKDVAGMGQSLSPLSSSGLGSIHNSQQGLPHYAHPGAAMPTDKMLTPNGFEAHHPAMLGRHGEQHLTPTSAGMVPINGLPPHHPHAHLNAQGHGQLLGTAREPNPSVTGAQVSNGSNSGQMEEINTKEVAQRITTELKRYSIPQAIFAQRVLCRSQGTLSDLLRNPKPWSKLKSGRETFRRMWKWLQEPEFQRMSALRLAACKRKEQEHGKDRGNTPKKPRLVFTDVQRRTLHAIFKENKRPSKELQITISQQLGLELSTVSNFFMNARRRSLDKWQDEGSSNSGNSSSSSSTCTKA

The nature of experiment [8]: ATG_MRE_CIS: Attagene CIS-FACTORIAL HepG2 Assay for human Metal Responsive Element (MRE) (AID 2282954). As to conditions: HepG2 MRE cis-reporter transcription, Attagene multiplex; actives raise or lower the signal. The method in brief: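 After a 24 h chemical exposure, transiently transfected HepG2 cells yield RNA whose reporter sequences are amplified, FAM-labelled and sized by capillary electrophoresis. Curves are fitted bidirectionally relative to DMSO.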

The nature of experiment [9]: ATG_M_06_CIS: Attagene CIS-FACTORIAL HepG2 Assay for M06 Transcription Factor (Internal Marker) (AID 2282950). The note with it: HepG2 Attagene CIS-FACTORIAL M06 internal marker reporter; actives raise or lower the signal. The method in brief: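 Cells (HepG2, transiently carrying cis-driven reporter units) receive chemical for 24 h before RNA isolation. Reporter cDNA is PCR-amplified, FAM-labelled by primer extension, HpaI-digested and sized on a capillary analyser.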

The target of experiment [10] is Heat shock factor protein 1 (Homo sapiens) (UniProt Q00613). As to the kind of experiment: ATG_HSE_CIS: Attagene CIS-FACTORIAL HepG2 Assay for human Heat Shock Transcription Factor 1 (HSE) (AID 2282953). The note with it: HepG2 HSE cis-reporter, Attagene RNA transcription; actives raise or lower the signal. The procedure, abridged: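 Liver-derived HepG2 cells carry transiently introduced multiple reporter units governed by cis promoters. Reporter RNA measured 24 h post-dose through reverse transcription, PCR amplification, fluorescent labelling and capillary electrophoresis, normalised to DMSO.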
Chain of Heat shock factor protein 1 (Homo sapiens) (Q00613 whole entry, looked up): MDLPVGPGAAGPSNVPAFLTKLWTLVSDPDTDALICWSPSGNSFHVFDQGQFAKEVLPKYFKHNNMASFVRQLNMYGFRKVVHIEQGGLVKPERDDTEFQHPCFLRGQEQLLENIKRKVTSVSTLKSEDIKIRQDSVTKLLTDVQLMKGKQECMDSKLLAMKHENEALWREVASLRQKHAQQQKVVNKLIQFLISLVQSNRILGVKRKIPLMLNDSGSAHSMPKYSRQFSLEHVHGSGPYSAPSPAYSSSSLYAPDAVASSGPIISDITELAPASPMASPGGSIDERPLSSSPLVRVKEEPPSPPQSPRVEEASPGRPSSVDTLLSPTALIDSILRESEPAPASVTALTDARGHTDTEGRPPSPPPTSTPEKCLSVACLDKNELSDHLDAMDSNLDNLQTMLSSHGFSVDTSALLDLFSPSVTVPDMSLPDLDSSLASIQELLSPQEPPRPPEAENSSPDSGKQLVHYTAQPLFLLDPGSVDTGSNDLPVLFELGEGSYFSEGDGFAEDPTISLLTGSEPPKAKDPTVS

Chain of Bile acid receptor (Homo sapiens) (Q96RI1 whole entry, looked up, the tested form may be a part): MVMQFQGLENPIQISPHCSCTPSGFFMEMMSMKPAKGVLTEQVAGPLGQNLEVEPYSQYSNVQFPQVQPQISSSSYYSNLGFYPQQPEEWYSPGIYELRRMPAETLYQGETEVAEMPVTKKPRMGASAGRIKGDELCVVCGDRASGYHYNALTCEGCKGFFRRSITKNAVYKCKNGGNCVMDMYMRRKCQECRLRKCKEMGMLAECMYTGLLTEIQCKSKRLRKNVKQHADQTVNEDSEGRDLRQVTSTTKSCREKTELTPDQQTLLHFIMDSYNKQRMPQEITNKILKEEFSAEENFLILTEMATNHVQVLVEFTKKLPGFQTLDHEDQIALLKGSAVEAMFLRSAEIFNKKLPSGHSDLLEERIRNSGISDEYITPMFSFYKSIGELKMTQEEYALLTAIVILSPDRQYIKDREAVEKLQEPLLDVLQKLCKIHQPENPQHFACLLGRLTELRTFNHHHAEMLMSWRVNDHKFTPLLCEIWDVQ

In general, AC50 refers to the concentration at which the activity in the assay is half-maximal. For `CC(C)Oc1cc(-n2nc(C(C)(C)C)oc2=O)c(Cl)cc1Cl`, the compound was called inactive in [1], in experiment [2], in experiment [3], in [4], in experiment [5] and in experiment [6]. The compound was classed as inactive in experiment [7]. Moreover, the AC50 in experiment [8] is 25.1 µM (active).
As for `Cc1c(F)c(F)c(COC(=O)C2C(/C=C(\Cl)C(F)(F)F)C2(C)C)c(F)c1F` (configuration not stated), the call in [1], in experiment [2], in experiment [3], in experiment [4], in experiment [5] and in [6] was inactive. Besides, the result in experiment [7] and in experiment [8] was inactive.
`C=CC1(C)OC(=O)N(c2cc(Cl)cc(Cl)c2)C1=O` (configuration not stated): the compound was called inactive in [1], in experiment [2], in experiment [4], in [5], in [9] and in [6]. Also, the compound was classed as inactive in [7], in experiment [10] and in [8].
As to `COC(=O)C=C(C)OP(=O)(OC)OC`, the outcome in experiment [1], in [2], in experiment [3], in experiment [4], in experiment [5] and in [6] was inactive. Further, the compound was called inactive in [7] and in experiment [8].
Turning to `CCON=C(CC)C1=C(O)CC(c2c(C)cc(C)cc2C)CC1=O` (configuration not stated), the result in experiment [1], in experiment [2], in experiment [3], in experiment [4], in [5] and in experiment [6] was inactive. In addition, the call in [7] and in experiment [8] was inactive.
Consider `CC(C)(C)c1ccc(CSc2cnn(C(C)(C)C)c(=O)c2Cl)cc1`, for which the result in experiment [1], in experiment [2], in [3], in experiment [5] and in experiment [7] was inactive. The AC50 in experiment [4] was 9.92 µM (active); in [6] it was 407 nM (active); in experiment [10] it was 21.8 µM (active); in [8] it was 7.83 µM (active).
With `CNC(=O)ON=CC(C)(C)SC`, the compound was called inactive in experiment [1], in experiment [2], in experiment [4], in experiment [5], in [6] and in experiment [7]. The compound was called inactive in experiment [8]. Moreover, the AC50 in experiment [4] was 167 µM (active).
Turning to `COc1nc(C)nc(NC(=O)NS(=O)(=O)c2ccccc2CCC(F)(F)F)n1`, the compound was classed as inactive in [1], in [2], in [4], in [5], in [9] and in experiment [6]. For the same compound, the compound was called inactive in experiment [7], in [10] and in experiment [8].
In the case of `CCCCNC(=O)OCC#CI`, the concentration at half-maximal activity (AC50) in experiment [1] was 51.8 µM (active); in experiment [2] it was 160 µM (active); in experiment [4], 33 µM (active); in experiment [8] it was 35.9 µM (active). Further, the compound was called inactive in [1], in experiment [2], in [4], in experiment [5], in experiment [9] and in [6]. The call in experiment [7] and in experiment [8] was inactive.
As to `N#Cc1nn(-c2c(Cl)cc(C(F)(F)F)cc2Cl)c(N)c1S(=O)C(F)(F)F` (configuration not stated), the result in [1], in experiment [2], in [4], in [5], in [6] and in experiment [7] was inactive. Besides, the result in [8] was inactive. Moreover, the AC50 in [7] is 44.7 µM (active); in [8], 38.8 µM (active).
With `C=CCC1=C(C)C(OC(=O)C2C(C=C(C)C)C2(C)C)CC1=O` (configuration not stated), the concentration at half-maximal activity (AC50) in experiment [1] is 67.2 µM (active) [middle of 5 runs]; in experiment [2], 54.7 µM (active); in experiment [5], 107 µM (active); in experiment [6] it was 35 µM (active) [middle of 4 runs]; in [10], 74.8 µM (active) [middle of 6 runs]; in [8] it was 43.8 µM (active) [middle of 6 runs]. Moreover, the call in experiment [1], in experiment [2], in experiment [3], in experiment [4], in experiment [5] and in experiment [6] was inactive. Further, the result in experiment [7] was inactive.
Turning to `CS/C(C)=N/OC(=O)N(C)SN(C)C(=O)O/N=C(\C)SC`, the call in experiment [1], in experiment [2], in experiment [3], in experiment [4], in experiment [5] and in [6] was inactive. The compound was classed as inactive in experiment [7] and in experiment [8].
As for `CCOP(=S)(OCC)SCn1c(=O)oc2cc(Cl)ccc21`, the result in experiment [1], in [2], in experiment [4], in experiment [5], in experiment [9] and in experiment [7] was inactive. The AC50 in [6] is 28800 nM (active); in experiment [8], 66.2 µM (active).
